According to PubChem BioAssay AID1345085 (National Center for Advancing Translational Sciences (NCATS), 2018):
Inconclusive results are not listed. A number with no mark means an inactive call. Active and inactive are the calls of the source. The call rests on the fitted dose curve; in most records, active means well fitted cell-killing curve with a large enough effect; inconclusive means small, poorly fitted or top-dose-only effect, or effect the other way; inactive means no such curve, though single readings can be large or run the other way.

test system: SKOV3; assay: Confirmatory qHTS for gynecologic anti-cancer compounds from libraries of approved drugs and bioactive compounds; conditions: gynecologic cancer cell panel viability, ATPlite luminescence, 48 h; series mostly up to 57.6 µM; activity change, negative = viability loss: at the top concentration; further: nearly all actives have a fitted effect of over 55% in size
Method in brief: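 1,000 cells/well; 16 h pre-incubation 37 C, 5% CO2; pin-transferred cpd in DMSO, 11 conc (1:3), 57.5 uM–0.977 nM; 48 h; ATPlite, 15 min RT; luminescence → IC50.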
On the % scale 0 is the no-effect control and ±100 the full control effect; potency means the concentration at half of the fitted maximal effect.

Row | Structure (SMILES) | activity change, negative = viability loss | Potency
1 | CN1CCN(c2cccc(Nc3nc4c(-c5ccc(S(C)(=O)=O)cc5)cccn4n3)c2)CC1 | -10.2% | 
2 | COc1cc(N2CCC(N3CCN(C)CC3)CC2)ccc1Nc1ncc(Cl)c(Nc2ccccc2S(=O)(=O)C(C)C)n1 |  | 19.3 µM (active)
3 | COc1ccc(-c2cc3nccn3c(Nc3ncccc3C(N)=O)n2)cc1OC | 25.3% | 
4 | S=c1nc[nH]c2nc[nH]c12 |  | 5.44 µM (active)
5 | O=C1c2c(O)ccc(O)c2C(=O)c2c(NCCNCCO)ccc(NCCNCCO)c21 |  | 0.544 µM (active)
6 | Cc1cc(CN2CCN(c3c(Br)cnc4nc(-c5ccc(N6CCN(C)CC6)cc5)[nH]c34)CC2)no1 |  | 34.3 µM (active)
7 | NC(=O)Nc1cc(-c2cccc(F)c2)sc1C(=O)NC1CCCNC1 (stereo not given) |  | 5.44 µM (active)
8 | CN(C)C1CCN(C(=O)c2ccc(NC(=O)Nc3nc(N4CCOCC4)nc(N4CCOCC4)n3)cc2)CC1 |  | 0.109 µM (active)
9 | CC(C)CC(=O)Nc1n[nH]c2c1CN(C(=O)C1CCN(C)CC1)C2(C)C | 0.349% | 
10 | Nc1nc(Cl)nc2c1ncn2C1OC(CO)C(O)C1F (stereo not given) |  | 0.432 µM (active)
11 | CC(C)n1nc(-c2cc3cc(O)ccc3[nH]2)c2c(N)ncnc21 |  | 3.85 µM (active)
12 | CCS(=O)(=O)c1cccc(-c2cc(C(=O)NC3CCN(C)CC3)c(C)c3[nH]c4ncc(C)cc4c23)c1 |  | 4.76 µM (active)
13 | COc1cccc2c1C(=O)c1c(O)c3c(c(O)c1C2=O)C[C@@](O)(C(=O)CO)C[C@@H]3O[C@H]1C[C@H](N)[C@H](O)[C@H](C)O1 |  | 0.432 µM (active)
14 | CC(C)(C(=O)NCC(F)(F)C(F)(F)F)C(=O)NC1C(=O)Nc2ccccc2-c2ccccc21 (stereo not given) | 5.3% | 
15 | CNC(=O)c1ccccc1Nc1nc(Nc2ccc(N3CCOCC3)cc2OC)ncc1Cl |  | 6.85 µM (active)
16 | c1nc2nc(Nc3ccc(N4CCOCC4)cc3)nc(NC3CCCCC3)c2[nH]1 | -28.5% [at 19.5 µM] | 
17 | CN1CCN(CCOc2cc(OC3CCOCC3)c3c(Nc4c(Cl)ccc5c4OCO5)ncnc3c2)CC1 | -28% | 
18 | CC(Oc1ccc2[nH]nc(/C=C/c3cnn(CCO)c3)c2c1)c1c(Cl)cncc1Cl (stereo not given) |  | 3.06 µM (active)
19 | CC(C)C[C@H](NC(=O)[C@H](CCc1ccccc1)NC(=O)CN1CCOCC1)C(=O)N[C@@H](Cc1ccccc1)C(=O)N[C@@H](CC(C)C)C(=O)[C@@]1(C)CO1 |  | 13.7 µM (active)
20 | COc1ccc(CCC(=O)c2c(O)cc(O[C@@H]3O[C@H](CO)[C@@H](O)[C@H](O)[C@H]3O[C@@H]3O[C@@H](C)[C@H](O)[C@@H](O)[C@H]3O)cc2O)cc1O | 6.17% | 
21 | CN1C2CCC1CC(OC(=O)[C@H](CO)c1ccccc1)C2 (stereo not given in full) | -7.8% | 
22 | O=C1Cc2cc(CCN3CCN(c4nsc5ccccc45)CC3)c(Cl)cc2N1 | 3.98% | 
23 | Cc1cc(Nc2nc(N[C@@H](C)c3ccc(F)cc3)c(C#N)cc2F)n[nH]1 |  | 7.69 µM (active)
24 | O=C(/C=C/c1cccc(S(=O)(=O)Nc2ccccc2)c1)NO |  | 1.88 µM (active)
25 | Nc1ccn([C@@H]2O[C@H](CO)[C@@H](O)C2(F)F)c(=O)n1 |  | 1.37 µM (active)
26 | CC(C)C[C@H](NC(=O)[C@H](Cc1ccccc1)NC(=O)c1cnccn1)B(O)O |  | 3.06 µM (active)
27 | O=C(CCCCCCNC(=O)c1cnc(N(c2ccccc2)c2ccccc2)nc1)NO |  | 12.2 µM (active)
28 | COc1cc(N2CCC(N)CC2)ccc1Nc1ncc(Cl)c(-c2c[nH]c3ccccc23)n1 |  | 21.7 µM (active)
29 | NS(=O)(=O)OC[C@@H]1C[C@@H](n2ccc3c(N[C@H]4CCc5ccccc54)ncnc32)C[C@@H]1O | -8.5% | 
30 | CCC(=O)N1CCN(c2ccc(-n3c(=O)ccc4cnc5ccc(-c6cnc7ccccc7c6)cc5c43)cc2C(F)(F)F)CC1 |  | 0.0044 µM (active)
